Screening data from PubChem BioAssay.
Tau fluor counter: counter-screen for tau fibril formation inhibitors. tau K18 P301L Alexa594 fluorescence, heparin fibrillization. Potency, µM (doses to about 57.7 µM), for inactives: top-dose activity change, negative = decrease. 280,000 compounds, 0.93% hits. AID 1463; also: nearly all actives have a fitted effect of over 55% in size
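Human K18 P301L tau (15 uM unlabeled plus 0.24 uM Alexa 594-labeled, final) in 100 mM sodium acetate pH 7 was mixed with compound and 20 uM heparin and incubated 6 hr at 37 C.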
NPSR antag: neuropeptide S receptor (human) antagonism, cAMP | CHO-NPSR cells, cAMP TR-FRET, antagonist mode | Potency, µM (highest dose often 38.3 µM), for inactives: at the highest dose activity change, negative = inhibition, actives largely listed as inhibitors | Q6W5P4 | 220,000 compounds, 1% hits | AID 1461; also: nearly all actives have a fitted effect of over 50% in size
Tau fibril FP: tau fibrillization inhibition (FP) | P10636 | K18 P301L tau heparin fibrillization, Alexa594 FP, 6 h | Potency, µM (highest dose often 57.7 µM), inactives show at the highest dose activity, negative = inhibition, actives largely listed as inhibitors | 280,000 compounds, 0.39% hits | AID 1468; also: nearly all actives have a fitted effect of over 55% in size
Target sequence (P10636 561-689 P618L limits assumed): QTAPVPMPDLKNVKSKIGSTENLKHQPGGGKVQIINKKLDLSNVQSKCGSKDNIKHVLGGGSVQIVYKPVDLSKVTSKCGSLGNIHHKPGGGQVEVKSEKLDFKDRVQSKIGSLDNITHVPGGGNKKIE
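Heparin (20 uM) drove fibril formation of recombinant tau K18 P301L, 15 uM unlabeled with 0.24 uM Alexa 594 label, for 6 hr at 37 C in 100 mM sodium acetate pH 7. Fluorescence polarization (555/632 nm) read 1 hr after 30 uM ThT.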
HPGD inh: inhibitors of human 15-hydroxyprostaglandin dehydrogenase (HPGD); Potency, µM, inactives show at the top dose activity change, negative = inhibition, most hits filed as inhibitors; 150,000 compounds, 4.3% hits; purified HPGD, NADH fluorescence kinetic, PGE2 substrate; active = well fitted inhibition curve with a large enough effect, not every such curve was filed as active; inconclusive = small, poorly fitted or top-dose-only effect, or another doubt; inactive = no such curve, though single readings can be large or run the other way
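20 nM HPGD preincubated 15 min at room temperature with compound in 50 mM Tris-HCl pH 8, 0.01% Tween 20. Started with 1 mM NAD+ and 30 uM prostaglandin E2; NADH fluorescence (360/450 nm) read 5 times over 30-s intervals, last minus first.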
Tau ThT inhib: inhibitors of human tau fibril formation, thioflavin T binding; 270,000 compounds, 2.1% hits; P10636; Potency, µM (doses to about 57.4 µM), without a hit: at the highest dose activity, negative = inhibition, actives largely listed as inhibitors; recombinant tau K18 P301L (four-repeat tau fragment), heparin-induced fibrillization, ThT fluorescence; also: nearly all actives have a fitted effect of over 55% in size
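Recombinant human tau K18 fragment […] carrying P301L, 15 uM unlabeled plus 0.24 uM Alexa 594-labeled, was fibrillized with 20 uM heparin in 100 mM sodium acetate pH 7 for 6 hr at 37 C; 30 uM ThT fluorescence read after 1 hr.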
ALDH1A1 inh: ALDH1A1 (human) enzyme inhibition. P00352. Purified ALDH1A1, NADH fluorescence, propionaldehyde substrate. Potency, µM (series often up to 75.3 µM), for inactives: at the highest dose activity, negative = inhibition, usual class: inhibitors. 220,000 compounds, 7.3% hits. AID 1030; active = well fitted inhibition curve with a large enough effect, not every such curve was filed as active; inconclusive = small, poorly fitted or top-dose-only effect, or another doubt; inactive = no such curve, though single readings can be large or run the other way;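 also: plate controls were no enzyme wells and a reference inhibitor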
Target sequence (P00352 whole entry, looked up): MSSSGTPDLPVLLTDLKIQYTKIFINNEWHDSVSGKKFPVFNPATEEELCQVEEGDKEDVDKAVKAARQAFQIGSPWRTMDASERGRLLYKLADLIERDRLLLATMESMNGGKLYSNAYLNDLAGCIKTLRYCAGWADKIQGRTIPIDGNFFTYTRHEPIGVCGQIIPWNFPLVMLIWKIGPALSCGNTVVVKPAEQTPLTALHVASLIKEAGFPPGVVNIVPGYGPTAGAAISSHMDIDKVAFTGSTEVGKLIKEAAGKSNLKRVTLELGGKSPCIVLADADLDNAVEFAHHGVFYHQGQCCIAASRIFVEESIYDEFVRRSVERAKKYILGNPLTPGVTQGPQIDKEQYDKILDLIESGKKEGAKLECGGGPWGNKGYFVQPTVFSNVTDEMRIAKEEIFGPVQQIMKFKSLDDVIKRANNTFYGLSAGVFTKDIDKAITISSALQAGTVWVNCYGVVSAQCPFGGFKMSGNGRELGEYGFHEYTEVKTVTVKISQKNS
The depositor's hits bear a star; ? = inconclusive; / = no result shown; [ ] = remark or other dose. The list is not random: actives were taken first. Their share in the collection is about 9.5%. Unless noted, calls follow the shape of the dose curve; as a rule, active = well fitted curve in the direction sought with a large enough effect; inconclusive = small, poorly fitted or top-dose-only effect, or another doubt; inactive = no such curve, though single readings can be large; an effect the other way counts as inactive or inconclusive. Unless noted, % is scaled to controls: 0 for no effect and ±100 for the full control effect; potency is read from the fitted curve at half-maximal effect.

SMILES	Tau fluor counter	NPSR antag	Tau fibril FP	HPGD inh	Tau ThT inhib	ALDH1A1 inh
CNC(=O)CSc1nc2nc(C)cc(C)n2n1	-4%	-4%[46.1 µM]	-4%	-18%	-11%	-16%
CCOC(=O)c1ccc(NC(=O)c2cccc3c(=O)c4c([nH]c23)CCCC4)cc1	-5%	/	-8%	/	2%	/
COc1cccc(-c2csc(N3CCN(C(=O)C4CCCCC4)CC3)n2)c1	-20%	-11%[46.1 µM]	6%	-5%	?	13µM*
O=C(O)CCCCn1cnc2c(=S)nc[nH]c21	/	/	/	-14%	/	-13%[13.5 µM]
O=C(O)c1ccccc1C(c1ccc(O)cc1)c1ccc(O)cc1	/	/	/	3%	/	28µM*
CCc1nn(CC(=O)Nc2ccc(Br)c(C)c2)c(=N)s1	?	-27%	?	/	?	11µM*
C=CCN1C=CC(=C/C=C(/C#N)C(=O)OCC)C=C1	-10%	10µM*	7%	?	?	-4%
Cc1cccc(C)c1NC(=S)N/N=C1\CC2CC=CC12 (stereo unspecified)	2%	-7%	-5%	/	?	11µM*
COc1ccccc1NC(=O)COc1ccc(/C=N/NS(=O)(=O)c2ccc(C)cc2)cc1	?	?	?	16µM*	-15%	?
O=C1C2=C(Nc3ccccc3SC2c2ccccc2C(F)(F)F)c2ccccc21 (stereo unspecified)	?	/	13µM*	/	?	/
CCCCCCCCCC(=O)O[C@H](CC(=O)O)C[N+](C)(C)C	-3%	/	-1%	-5%	-2%	-1%
O=C(O)C1C2C=CC(C2)C1C(=O)Nc1ccc(C(=O)N2CCCCC2)c(Cl)c1 (stereo unspecified)	0%	-14%[46.1 µM]	5%	0.45µM*	-4%	-6%
CCOc1cc(CNc2ccc(S(N)(=O)=O)cc2)cc(Cl)c1OC	-14%	-4%	-12%	-3%	-2%	6%
O=C(COc1ccccc1)Nc1ccc(C(=O)OCc2cc(=O)n3nc(C4CC4)sc3n2)cc1	16%	/	5%	/	16%	/
CCOn1c(=O)c(-c2cccc3ccccc23)[n+]([O-])c2ccccc21	1%	-2%	0%	/	4%	22µM*
CC(=O)N1CCc2cc(N=NC3=C(O)CC(C)(C)CC3=O)ccc21	-6%	-23%	-1%	/	?	?
Cc1ccc(NC(=O)c2sc3nc(-c4ccc(F)cc4)ccc3c2N)cc1F	?	/	-3%	/	?	/
CCCCN(C)CCCNC(=O)/C=C1\Sc2ccccc2NC1=O	-10%	-39%	-6%	/	-10%	5%
CCOc1ccc(C(=O)NC(=S)NC2CCCC2)cc1[N+](=O)[O-]	-16%	-20%	-4%	-11%	-4%	13µM*
COc1cc(NS(=O)(=O)c2ccc(F)cc2)c(OC)cc1NC(C)=O	-2%	-11%[46.1 µM]	-4%	-13%	-11%	7.9µM*
O=C(CCNC(=O)c1ccccc1)N=Nc1c(O)[nH]c2ccccc12	2%	-19%	0%	/	-12%	1%
CN(/N=C/c1ccc(O)cc1O)c1ncc(C(F)(F)F)cc1Cl	18µM*[quencher]	10%[7.67 µM]	17%	/	?	/
O=C(NCc1ccccc1)c1csc2c1CCCC2	-5%	-36%	-2%	/	-5%	-4%
CC(=O)c1ccc(NC(=O)Nc2nnc(N3CCCC(C)C3)s2)cc1 (stereo unspecified)	-3%	/	0%	/	-6%	/
CNS(=O)(=O)c1ccc2c(c1)NC(=O)C1CCCN21 (stereo unspecified)	-11%	6%	?	?	?	?
SMILES	Tau fluor counter	NPSR antag	Tau fibril FP	HPGD inh	Tau ThT inhib	ALDH1A1 inh
O=C(O)c1cc([N+](=O)[O-])ccc1Nc1ccccc1	-4%	-17%	13%	-24%	?	-3%
CCOc1ccc(OCC(=O)c2c(O)c3ccccc3oc2=O)cc1	-27%	-3%[46.1 µM]	?	13µM*	?	8.9µM*
COc1ccc(NC(=S)N(CCCN2CCC(C)CC2)Cc2cccs2)cc1	-12%	-14%	-8%	/	-6%	20µM*
COc1ccc(OCCSc2nnnn2C2CCCCC2)cc1	-15%	-11%[46.1 µM]	7%	-15%	-18%	22µM*
S=c1[nH]nc(-c2ccc(Cl)cc2)n1/N=C/c1ccco1	-25%	?	-4%	/	?	/
Cc1sc2nc3c(SC(C)C(=O)O)cc(C(=O)c4ccccc4O)cn3c(=O)c2c1C (stereo unspecified)	-7%	-49%	-12%	-21%	14µM*	8.9µM*
COC(=O)C1=C(C)NC(=O)NC1c1ccc(-c2ccccc2Cl)o1 (stereo unspecified)	0%	-4%	-13%	/	3%	10µM*
Fc1ccc2[nH]c3c(N4CCN(c5ccccc5)CC4)ncnc3c2c1	25µM*[quencher]	?	11%	?	?	-2%
CC(C)C(=O)N1CCN(c2ccc(NC(=O)c3ccc([N+](=O)[O-])o3)cc2)CC1	?	?	-6%	/	5µM*	?
CC1(C)CC(=O)C(N=Nc2cc(Cl)c(Cl)c(Cl)c2)=C(O)C1	-12%	-4%[46.1 µM]	-3%	-8%	-19%	5µM*
Cc1cc([N+](=O)[O-])ccc1NCc1ccccc1[N+](=O)[O-]	-25%	-24%	?	/	-16%	18µM*
COCCn1c(=N)c(C(=O)NC2CCCC2)cc2c(=O)n3cc(C)ccc3nc21	4%	/	-2%	/	0%	/
CCCc1cc(=O)[nH]c(-n2[nH]c3c(c2=O)CCCC3)n1	-5%	-9%[46.1 µM]	-3%	22µM*	1%	24µM*
CCC(C)NC(=O)CO/N=C/c1ccc(C(=O)OC)cc1 (stereo unspecified)	-12%	-7%[46.1 µM]	-6%	-21%	-7%	4%
Cn1c(=O)n(C)c2cc(N3CCCCC3)c(NC(=O)c3ccc(C(C)(C)C)cc3)cc21	-2%	/	5%	/	-13%	/
